# Key:
# Assay in all cases: DAPPL (digital affinity profiling via proximity ligation, sequencing); 10 mM Tris-HCl pH 7.5, 50 mM NaCl, 1 mM DTT, 4% glycerol, room temperature, 30 min; GST-TFs on glutathione beads, 16-mer random dsDNA library, 0.1% formaldehyde crosslink after washing; high values mean tight binding
# FEV = biological target: T1, FEV (Homo sapiens, UniProt Q99581 1-238); details: protein: recombinant; tags: N-terminal GST; dsDNA, one strand shown
# T1 sequence: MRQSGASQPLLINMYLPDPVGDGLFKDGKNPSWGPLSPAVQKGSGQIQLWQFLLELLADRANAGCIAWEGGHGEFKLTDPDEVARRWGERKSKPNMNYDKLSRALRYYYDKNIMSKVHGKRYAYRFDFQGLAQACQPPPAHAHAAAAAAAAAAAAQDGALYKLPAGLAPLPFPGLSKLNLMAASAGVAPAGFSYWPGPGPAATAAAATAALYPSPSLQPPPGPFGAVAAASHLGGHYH
# Method in brief: (§1)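 In yeast, human transcription factors were expressed with a GST fusion, then pulled down on glutathione beads and given DNA barcodes. Pooled with a tag-only sample, they were exposed to 200 nmole of a 16-mer random double-stranded DNA library (Tris/NaCl/DTT/glycerol buffer, room temperature, 30 min), washed, crosslinked with 0.1% formaldehyde, proximity-ligated using BsaI/T4 ligase for 1 h at 37 °C, PCR-amplified and read on an Illumina NextSeq500. Each hexamer's frequency of reads for a factor, divided by the matching frequency for the tag-only sample, gives the binding signal.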
# ETV5 = ETV5 (Homo sapiens, UniProt P41161 1-510); details: protein: recombinant; tags: N-terminal GST; dsDNA, one strand shown
# Method in brief: as §1
# HSF1 = HSF1 (Homo sapiens, UniProt Q00613 1-529); details: protein: recombinant; tags: N-terminal GST; chain copies: 3; dsDNA, one strand shown
# Method in brief: as §1
# SPIC = biological target: T2, SPIC (Homo sapiens, UniProt Q8N5J4 1-248); details: protein: recombinant; tags: N-terminal GST; dsDNA, one strand shown
# T2 sequence: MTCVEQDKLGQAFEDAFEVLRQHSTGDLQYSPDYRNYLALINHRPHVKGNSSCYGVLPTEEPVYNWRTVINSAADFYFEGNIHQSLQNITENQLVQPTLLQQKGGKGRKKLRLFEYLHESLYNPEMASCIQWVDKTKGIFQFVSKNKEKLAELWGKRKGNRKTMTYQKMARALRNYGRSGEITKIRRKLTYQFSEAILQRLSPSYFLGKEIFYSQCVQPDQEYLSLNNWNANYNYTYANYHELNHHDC
# Method in brief: as §1
# ELF4 = ELF4 (Homo sapiens, UniProt Q99607 1-663); details: protein: recombinant; tags: N-terminal GST; dsDNA, one strand shown
# Method in brief: as §1
# ELK4 = biological target: T3, ELK4 (Homo sapiens, UniProt P28324-2 1-405); details: protein: recombinant; tags: N-terminal GST; dsDNA, one strand shown
# T3 sequence: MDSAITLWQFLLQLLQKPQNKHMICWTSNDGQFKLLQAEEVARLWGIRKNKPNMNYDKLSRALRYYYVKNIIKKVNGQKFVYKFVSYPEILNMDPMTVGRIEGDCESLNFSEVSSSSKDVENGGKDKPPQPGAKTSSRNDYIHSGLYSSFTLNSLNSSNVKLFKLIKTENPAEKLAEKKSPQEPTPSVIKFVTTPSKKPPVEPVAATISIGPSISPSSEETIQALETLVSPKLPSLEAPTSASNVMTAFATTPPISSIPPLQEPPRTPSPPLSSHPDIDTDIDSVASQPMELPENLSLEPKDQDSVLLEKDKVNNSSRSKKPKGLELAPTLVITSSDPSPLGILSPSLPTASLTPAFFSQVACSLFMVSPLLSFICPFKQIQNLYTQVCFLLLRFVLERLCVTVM
# Method in brief: as §1
# ETV2 = biological target: T4, ETV2 (Homo sapiens, UniProt O00321 1-342); details: protein: recombinant; tags: N-terminal GST; dsDNA, one strand shown
# T4 sequence: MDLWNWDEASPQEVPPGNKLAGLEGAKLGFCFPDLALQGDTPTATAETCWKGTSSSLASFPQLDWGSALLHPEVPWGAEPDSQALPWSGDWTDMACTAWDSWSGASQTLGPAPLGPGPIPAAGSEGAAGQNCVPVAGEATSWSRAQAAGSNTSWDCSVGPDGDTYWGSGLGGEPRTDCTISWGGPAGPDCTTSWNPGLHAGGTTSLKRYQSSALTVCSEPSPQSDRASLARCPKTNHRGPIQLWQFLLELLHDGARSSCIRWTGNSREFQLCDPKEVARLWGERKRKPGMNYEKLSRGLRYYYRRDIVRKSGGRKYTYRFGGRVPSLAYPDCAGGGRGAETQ
# Method in brief: as §1
# ELF3 = biological target: T5, ELF3 (Homo sapiens, UniProt P78545 1-371); details: protein: recombinant; tags: N-terminal GST; dsDNA, one strand shown
# T5 sequence: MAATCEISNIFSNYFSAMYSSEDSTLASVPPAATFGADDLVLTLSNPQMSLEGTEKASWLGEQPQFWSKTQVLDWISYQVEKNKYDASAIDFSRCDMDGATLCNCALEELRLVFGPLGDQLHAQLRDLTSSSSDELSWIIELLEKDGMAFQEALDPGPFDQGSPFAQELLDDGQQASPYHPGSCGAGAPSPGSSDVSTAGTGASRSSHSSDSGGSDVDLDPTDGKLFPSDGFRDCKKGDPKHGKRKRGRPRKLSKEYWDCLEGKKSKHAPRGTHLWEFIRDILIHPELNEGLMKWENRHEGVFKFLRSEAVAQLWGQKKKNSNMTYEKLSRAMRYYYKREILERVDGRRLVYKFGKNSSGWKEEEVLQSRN
# Method in brief: as §1
# ETV1 = ETV1 (Homo sapiens, UniProt P50549 1-477); details: protein: recombinant; tags: N-terminal GST; dsDNA, one strand shown
# Method in brief: as §1
# ERF = biological target: T6, ERF (Homo sapiens, UniProt P50548 1-548); details: protein: recombinant; tags: N-terminal GST; dsDNA, one strand shown
# T6 sequence: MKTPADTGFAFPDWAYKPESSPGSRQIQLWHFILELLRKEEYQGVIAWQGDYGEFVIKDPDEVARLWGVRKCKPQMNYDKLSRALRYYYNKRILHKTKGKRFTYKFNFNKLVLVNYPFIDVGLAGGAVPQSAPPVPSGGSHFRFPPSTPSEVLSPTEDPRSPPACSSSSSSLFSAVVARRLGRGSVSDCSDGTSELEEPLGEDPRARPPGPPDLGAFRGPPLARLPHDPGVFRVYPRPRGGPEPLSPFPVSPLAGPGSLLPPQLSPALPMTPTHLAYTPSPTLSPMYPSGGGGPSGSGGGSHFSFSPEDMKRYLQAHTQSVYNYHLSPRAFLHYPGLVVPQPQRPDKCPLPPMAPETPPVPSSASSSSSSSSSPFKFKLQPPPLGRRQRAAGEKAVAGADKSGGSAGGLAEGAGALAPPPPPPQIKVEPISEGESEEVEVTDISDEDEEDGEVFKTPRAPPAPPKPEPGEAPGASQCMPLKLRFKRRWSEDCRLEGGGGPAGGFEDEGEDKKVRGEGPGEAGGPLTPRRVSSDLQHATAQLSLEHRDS
# Method in brief: as §1
# ETV3L = biological target: T7, ETV3L (Homo sapiens, UniProt Q6ZN32 1-361); details: protein: recombinant; tags: N-terminal GST; dsDNA, one strand shown
# T7 sequence: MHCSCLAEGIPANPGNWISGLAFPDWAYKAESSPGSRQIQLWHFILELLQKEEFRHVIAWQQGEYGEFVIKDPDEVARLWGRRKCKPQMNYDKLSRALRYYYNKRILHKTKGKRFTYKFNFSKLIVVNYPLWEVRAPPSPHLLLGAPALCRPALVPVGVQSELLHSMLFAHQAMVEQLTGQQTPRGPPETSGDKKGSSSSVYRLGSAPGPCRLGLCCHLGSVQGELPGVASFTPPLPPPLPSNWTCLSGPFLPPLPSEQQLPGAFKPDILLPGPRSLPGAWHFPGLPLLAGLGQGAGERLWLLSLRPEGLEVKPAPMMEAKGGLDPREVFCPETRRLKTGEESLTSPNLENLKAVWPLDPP
# Method in brief: as §1
# ETS2 = biological target: T8, ETS2 (Homo sapiens, UniProt P15036 1-469); details: protein: recombinant; tags: N-terminal GST; dsDNA, one strand shown
# T8 sequence: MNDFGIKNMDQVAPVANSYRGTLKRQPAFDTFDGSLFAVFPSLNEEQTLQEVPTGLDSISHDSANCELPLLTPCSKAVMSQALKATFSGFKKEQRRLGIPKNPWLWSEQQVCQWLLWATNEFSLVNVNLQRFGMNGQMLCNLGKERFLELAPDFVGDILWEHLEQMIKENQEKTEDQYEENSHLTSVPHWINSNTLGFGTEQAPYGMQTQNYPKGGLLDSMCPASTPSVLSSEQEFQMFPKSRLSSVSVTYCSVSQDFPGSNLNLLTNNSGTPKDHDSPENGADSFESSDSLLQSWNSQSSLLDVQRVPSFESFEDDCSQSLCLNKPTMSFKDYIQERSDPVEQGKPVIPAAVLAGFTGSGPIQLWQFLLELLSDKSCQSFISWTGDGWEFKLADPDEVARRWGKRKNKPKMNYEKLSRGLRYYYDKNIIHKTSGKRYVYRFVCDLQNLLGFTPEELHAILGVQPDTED
# Method in brief: as §1
# SPDEF = biological target: T9, SPDEF (Homo sapiens, UniProt O95238 1-335); details: protein: recombinant; tags: N-terminal GST; dsDNA, one strand shown
# T9 sequence: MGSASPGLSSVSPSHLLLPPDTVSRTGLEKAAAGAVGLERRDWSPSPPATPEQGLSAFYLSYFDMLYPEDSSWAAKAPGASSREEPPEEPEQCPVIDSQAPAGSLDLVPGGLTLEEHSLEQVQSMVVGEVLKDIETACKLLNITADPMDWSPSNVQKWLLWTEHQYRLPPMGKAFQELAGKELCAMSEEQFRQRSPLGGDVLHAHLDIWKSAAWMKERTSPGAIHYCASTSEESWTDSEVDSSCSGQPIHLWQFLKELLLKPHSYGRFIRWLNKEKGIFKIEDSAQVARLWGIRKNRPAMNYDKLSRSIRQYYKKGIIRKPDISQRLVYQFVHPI
# Method in brief: as §1
# ETV7 = biological target: T10, ETV7 (Homo sapiens, UniProt Q9Y603 1-341); details: protein: recombinant; tags: N-terminal GST; dsDNA, one strand shown
# T10 sequence: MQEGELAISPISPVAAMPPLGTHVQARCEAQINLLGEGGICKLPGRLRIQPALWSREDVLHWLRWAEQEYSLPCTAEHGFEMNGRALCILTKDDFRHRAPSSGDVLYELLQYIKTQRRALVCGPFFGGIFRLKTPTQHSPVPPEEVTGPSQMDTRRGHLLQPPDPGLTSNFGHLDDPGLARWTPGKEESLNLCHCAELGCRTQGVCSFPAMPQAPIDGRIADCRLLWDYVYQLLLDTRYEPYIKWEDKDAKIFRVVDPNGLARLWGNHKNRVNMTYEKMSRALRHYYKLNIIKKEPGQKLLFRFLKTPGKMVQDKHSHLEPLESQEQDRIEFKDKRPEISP
# Method in brief: as §1
# ELF5 = biological target: T11, ELF5 (Homo sapiens, UniProt Q9UKW6-2 1-255); details: protein: recombinant; tags: N-terminal GST; dsDNA, one strand shown
# T11 sequence: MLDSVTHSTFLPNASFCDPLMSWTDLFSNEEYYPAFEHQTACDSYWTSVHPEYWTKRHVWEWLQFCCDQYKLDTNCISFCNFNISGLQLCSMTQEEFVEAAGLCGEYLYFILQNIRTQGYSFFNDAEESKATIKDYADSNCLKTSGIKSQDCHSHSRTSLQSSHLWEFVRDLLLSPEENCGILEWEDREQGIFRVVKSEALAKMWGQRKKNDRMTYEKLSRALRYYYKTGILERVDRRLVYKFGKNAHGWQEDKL
# Method in brief: as §1
# ETV3 = biological target: T12, ETV3 (Homo sapiens, UniProt P41162-2 1-143); details: protein: recombinant; tags: N-terminal GST; dsDNA, one strand shown
# T12 sequence: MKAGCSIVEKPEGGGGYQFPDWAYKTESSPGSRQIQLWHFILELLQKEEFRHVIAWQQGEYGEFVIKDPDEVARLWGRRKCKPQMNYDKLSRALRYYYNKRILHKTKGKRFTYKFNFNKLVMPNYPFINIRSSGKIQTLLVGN
# Method in brief: as §1
# ETV6 = ETV6 (Homo sapiens, UniProt P41212 1-452); details: protein: recombinant; tags: N-terminal GST; dsDNA, one strand shown
# Method in brief: as §1
# Chain of ETV1 (P50549 whole entry): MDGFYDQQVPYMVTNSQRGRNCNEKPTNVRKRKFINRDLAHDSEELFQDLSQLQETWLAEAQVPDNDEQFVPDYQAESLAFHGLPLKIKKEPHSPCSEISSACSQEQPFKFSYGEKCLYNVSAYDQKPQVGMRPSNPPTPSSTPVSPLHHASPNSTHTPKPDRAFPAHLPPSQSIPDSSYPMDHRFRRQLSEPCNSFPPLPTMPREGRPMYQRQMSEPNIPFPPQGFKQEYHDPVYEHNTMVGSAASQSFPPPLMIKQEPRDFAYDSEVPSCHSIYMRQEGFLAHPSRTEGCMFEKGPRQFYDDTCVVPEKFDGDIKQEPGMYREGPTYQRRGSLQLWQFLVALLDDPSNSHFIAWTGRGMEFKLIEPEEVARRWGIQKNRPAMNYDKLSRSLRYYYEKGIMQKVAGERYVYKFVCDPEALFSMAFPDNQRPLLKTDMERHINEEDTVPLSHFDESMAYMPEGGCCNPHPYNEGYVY
# Chain of ETV5 (P41161 whole entry): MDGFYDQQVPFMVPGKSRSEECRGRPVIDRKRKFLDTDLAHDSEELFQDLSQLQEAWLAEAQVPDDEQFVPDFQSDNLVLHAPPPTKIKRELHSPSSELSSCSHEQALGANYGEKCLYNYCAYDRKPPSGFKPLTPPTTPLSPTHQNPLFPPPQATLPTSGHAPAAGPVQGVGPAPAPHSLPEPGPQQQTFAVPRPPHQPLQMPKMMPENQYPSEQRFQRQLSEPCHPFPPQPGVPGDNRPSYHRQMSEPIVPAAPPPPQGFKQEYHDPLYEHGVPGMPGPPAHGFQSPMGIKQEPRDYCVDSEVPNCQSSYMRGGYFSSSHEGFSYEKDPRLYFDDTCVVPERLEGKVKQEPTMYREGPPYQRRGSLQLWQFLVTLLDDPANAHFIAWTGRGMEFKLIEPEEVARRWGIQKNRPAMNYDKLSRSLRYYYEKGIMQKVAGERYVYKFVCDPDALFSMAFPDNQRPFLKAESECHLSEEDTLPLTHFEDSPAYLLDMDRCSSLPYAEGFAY
# Chain of ETV6 (P41212 whole entry): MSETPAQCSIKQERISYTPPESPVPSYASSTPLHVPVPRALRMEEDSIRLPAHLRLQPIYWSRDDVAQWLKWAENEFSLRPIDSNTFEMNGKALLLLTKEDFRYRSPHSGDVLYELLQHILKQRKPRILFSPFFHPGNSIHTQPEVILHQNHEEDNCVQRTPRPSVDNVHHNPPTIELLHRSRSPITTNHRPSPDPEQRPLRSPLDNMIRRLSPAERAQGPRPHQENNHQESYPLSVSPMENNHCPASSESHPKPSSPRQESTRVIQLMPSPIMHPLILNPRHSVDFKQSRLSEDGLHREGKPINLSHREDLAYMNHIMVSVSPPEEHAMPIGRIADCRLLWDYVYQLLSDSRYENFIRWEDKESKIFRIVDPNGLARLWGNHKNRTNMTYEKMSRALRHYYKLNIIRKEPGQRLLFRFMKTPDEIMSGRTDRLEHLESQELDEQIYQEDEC
# Chain of HSF1 (Q00613 whole entry): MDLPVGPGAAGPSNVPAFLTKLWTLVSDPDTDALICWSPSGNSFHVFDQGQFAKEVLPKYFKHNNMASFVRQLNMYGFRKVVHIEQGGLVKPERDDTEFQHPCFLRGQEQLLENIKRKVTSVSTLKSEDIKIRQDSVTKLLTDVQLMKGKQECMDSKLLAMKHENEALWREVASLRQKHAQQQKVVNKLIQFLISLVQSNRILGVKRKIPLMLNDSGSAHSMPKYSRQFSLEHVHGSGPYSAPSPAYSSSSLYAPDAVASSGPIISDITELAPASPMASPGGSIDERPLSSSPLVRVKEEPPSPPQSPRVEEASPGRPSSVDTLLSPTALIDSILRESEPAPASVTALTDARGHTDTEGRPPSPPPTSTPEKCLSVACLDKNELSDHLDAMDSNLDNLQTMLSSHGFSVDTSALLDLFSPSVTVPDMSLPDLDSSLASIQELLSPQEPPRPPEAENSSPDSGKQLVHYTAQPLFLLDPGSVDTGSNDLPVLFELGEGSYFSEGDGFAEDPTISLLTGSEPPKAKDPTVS
# Chain of ELF4 (Q99607 whole entry): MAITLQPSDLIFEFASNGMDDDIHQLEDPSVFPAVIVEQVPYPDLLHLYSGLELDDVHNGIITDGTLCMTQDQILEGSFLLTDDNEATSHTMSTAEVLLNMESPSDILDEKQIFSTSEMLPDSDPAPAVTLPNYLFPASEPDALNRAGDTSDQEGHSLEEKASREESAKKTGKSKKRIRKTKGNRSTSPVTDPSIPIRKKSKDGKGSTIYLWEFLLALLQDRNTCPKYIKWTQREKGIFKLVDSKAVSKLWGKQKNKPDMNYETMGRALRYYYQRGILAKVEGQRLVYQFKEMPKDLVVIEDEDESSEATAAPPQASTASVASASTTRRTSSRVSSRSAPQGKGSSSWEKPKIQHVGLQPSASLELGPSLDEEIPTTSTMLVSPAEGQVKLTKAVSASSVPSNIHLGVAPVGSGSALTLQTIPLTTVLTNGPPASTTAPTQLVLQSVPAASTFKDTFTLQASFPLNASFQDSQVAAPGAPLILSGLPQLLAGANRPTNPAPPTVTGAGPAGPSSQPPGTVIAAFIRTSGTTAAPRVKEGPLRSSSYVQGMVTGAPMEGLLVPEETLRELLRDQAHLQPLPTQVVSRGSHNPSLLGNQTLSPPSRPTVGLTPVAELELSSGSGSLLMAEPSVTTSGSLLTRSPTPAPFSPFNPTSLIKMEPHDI
sequence,measurement,setting,value
CACTGC,binding signal,FEV,"1.38 fold enrichment (6-mer frequency, TF over GST control)"
same,binding signal,ETV5,"1.37 fold enrichment (6-mer frequency, TF over GST control)"
same,binding signal,HSF1,"1.04 fold enrichment (6-mer frequency, TF over GST control)"
same,binding signal,SPIC,"1.46 fold enrichment (6-mer frequency, TF over GST control)"
same,binding signal,ELF4,"1.32 fold enrichment (6-mer frequency, TF over GST control)"
same,binding signal,ELK4,"1.43 fold enrichment (6-mer frequency, TF over GST control)"
same,binding signal,ETV2,"1.28 fold enrichment (6-mer frequency, TF over GST control)"
same,binding signal,ELF3,"1.15 fold enrichment (6-mer frequency, TF over GST control)"
same,binding signal,ETV1,"1.36 fold enrichment (6-mer frequency, TF over GST control)"
same,binding signal,ERF,"1.38 fold enrichment (6-mer frequency, TF over GST control)"
same,binding signal,ETV3L,"1.59 fold enrichment (6-mer frequency, TF over GST control)"
same,binding signal,ETS2,"1.4 fold enrichment (6-mer frequency, TF over GST control)"
same,binding signal,SPDEF,"1.42 fold enrichment (6-mer frequency, TF over GST control)"
same,binding signal,ETV7,"1.42 fold enrichment (6-mer frequency, TF over GST control)"
same,binding signal,ELF5,"1.23 fold enrichment (6-mer frequency, TF over GST control)"
same,binding signal,ETV3,"1.26 fold enrichment (6-mer frequency, TF over GST control)"
same,binding signal,ETV6,"1.41 fold enrichment (6-mer frequency, TF over GST control)"

# — publication PMC7862700, “An all-to-all approach to the identification of sequence-specific readers for epigenetic DNA modifications on cytosine”
